The source of these data is PubChem BioAssay.

Where “and” joins values, the source holds several entries; their conditions need not be identical. Equal entries are not always repeated. Calls of active or inactive are those of the source.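 How the source made its calls, unless noted: active means mean z-score across replicates of 1.96 or higher in either the MELAS or the Rieske mutant cell line; inactive means the rest.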

What is called viability is a read-out of living cells in per cent, often relative to untreated cells.

The nature of assay [1]: sensitizers of A549 cells to miR-34 induction, primary screen, imaging, A549 dox-inducible miR-34, nuclei and caspase counts (AID 1347080;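 active means compounds whose cell count with miR-34 switched on is under 0.7 times the count with it off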). The following applies: A549 miR-34 inducible, Hoechst nuclei count, 48 h.
Assay [2] in a line: survival rescue of mitochondrial mutant cells in low glucose, primary screen, MELAS cybrids, Rieske KO mouse fibroblasts, CellTiter-Glo (AID 1508586).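 Further: z relative to plate mean and SD of compound and empty wells.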
Assay [3] can be described thus: viability rescue of complex I mutant cybrids, primary screen, cell-based, galactose medium, ATP luminescence (AID 1645843;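 active means z-score of at least 1.8 in each of two replicates, scored against plate mean and spread of sample wells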;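 further: positive z means more ATP and so rescue of galactose-driven cybrid death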). Particulars: complex I mutant cybrid cells, 72 h, stronger effect = higher value.
Assay [4] in a line: liver-stage malaria parasite growth inhibition, primary screen, cell-based, HepG2, luciferase luminescence, HepG2 viability (AID 624349; in the data active means parasite load remaining mostly below about 12%, no sharp cut-off; inactive means mostly above about 10%;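 further: 100% = mean of DMSO negative control wells on the same plate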). The following applies: P. berghei liver stage in HepG2, luciferase luminescence, concentration not given here; parasite load remaining: stronger effect = lower value; viability: measured here: HepG2 viability without parasites.
The target of assay [5] is NAD(+) hydrolase SARM1 (Homo sapiens) (UniProt Q6SZW1). Put plainly: SARM1 TIR NADase inhibitors, cell lysate, NAD-Glo luminescence (AID 1508614;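 active means compound whose remaining NAD level is above about 45 nM, limit read from the data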). Particulars: SAM-TIR HEK293T lysate NADase, at 1 µM, stronger effect = higher value.
NAD(+) hydrolase SARM1 (Homo sapiens), sequence (Q6SZW1 whole entry, looked up): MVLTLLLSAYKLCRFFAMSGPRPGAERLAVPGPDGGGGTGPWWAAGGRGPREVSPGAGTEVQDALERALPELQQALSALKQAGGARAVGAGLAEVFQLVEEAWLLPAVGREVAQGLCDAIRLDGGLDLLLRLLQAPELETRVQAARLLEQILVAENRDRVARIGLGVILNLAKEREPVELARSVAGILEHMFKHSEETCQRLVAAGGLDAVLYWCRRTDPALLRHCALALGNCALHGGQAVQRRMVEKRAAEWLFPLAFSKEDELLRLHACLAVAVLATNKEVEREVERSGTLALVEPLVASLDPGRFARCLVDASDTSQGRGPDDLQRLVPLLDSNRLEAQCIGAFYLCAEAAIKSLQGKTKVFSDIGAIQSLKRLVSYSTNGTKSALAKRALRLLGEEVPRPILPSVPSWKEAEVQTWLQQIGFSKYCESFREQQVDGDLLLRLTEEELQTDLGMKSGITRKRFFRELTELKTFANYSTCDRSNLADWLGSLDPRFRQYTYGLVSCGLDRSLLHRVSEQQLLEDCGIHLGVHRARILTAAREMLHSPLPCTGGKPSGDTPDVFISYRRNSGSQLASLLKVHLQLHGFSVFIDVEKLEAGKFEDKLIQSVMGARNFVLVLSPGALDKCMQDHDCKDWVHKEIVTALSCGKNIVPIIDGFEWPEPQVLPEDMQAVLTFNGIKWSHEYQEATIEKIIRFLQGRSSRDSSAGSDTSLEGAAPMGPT
The mark [6] stands for this setting: stronger effect = lower value, cell number ratio, induced over uninduced.
Setting [7] is: measured here: relative caspase fold change +Dox/-Dox.
Where [8] appears, read: measured here: total cells with miR-34 induction, stronger effect = lower value.
Where [9] appears, read: measured here: total cells without miR-34 induction.
Where [10] appears, read: MELAS cybrid survival, CellTiter-Glo 48 h, stronger effect = higher value.
The mark [11] stands for this setting: Rieske KO mouse fibroblast survival, CellTiter-Glo 72 h.

Take `CCn1cnc(NC(=O)N(C)Cc2ccc(OC)cc2)n1`: the fold change is 0.869 (inactive) in assay [1] (setting [6]) and 1.63 in assay [1] (setting [7]). Moreover, the cell count in assay [1] (setting [8]) is 8620; in assay [1] (setting [9]), 9910. The values for the z-score in assay [2] (setting [10]), in assay [2] (setting [11]) and in assay [3] were -0.112 (inactive), -0.365 and 1.77 (inactive), respectively.

Consider `NCc1ccccc1CC(=O)N[C@@H]1C(=O)N2C(C(=O)O)=C(CSc3nnnn3CC(=O)O)CS[C@H]12`, for which the parasite load remaining in assay [4] was 167% (inactive) and 62% (inactive). Besides, in assay [4], the viability is 121% and 87.5%. For the same compound, the fold change in assay [1] (setting [6]) was 0.949 (inactive); in assay [1] (setting [7]), 1.15. In addition, the cell count in assay [1] (setting [8]) was determined as 8230; in assay [1] (setting [9]), 8670. Also, the z-score was 0.404 (inactive) in assay [2] (setting [10]) and -0.0556 in assay [2] (setting [11]). Moreover, in assay [5], the remaining NAD was 10 nM (inactive).

Take `O=C(O)CSc1nc(-c2cccc(Cl)c2)no1`: the fold change is 0.912 (inactive) in assay [1] (setting [6]) and 0.254 in assay [1] (setting [7]). The cell count in assay [1] (setting [8]) was determined as 8810; in assay [1] (setting [9]), 9660. For the same compound, the z-score in assay [2] (setting [10]) is 0.659 (inactive); in assay [2] (setting [11]) it was -0.279; in assay [3], 0.49 (inactive).
